{"source": "the supplement of paper PMC8183993", "note": "Several values for one entry are separate records, joined by “and”; a condition that tells them apart may be missing. Identical values can stand only once. Counter-ions that a name gives are not always drawn. ± gives the standard deviation of the averaged measurements. Whole data set: some 3,200 compounds, median “nuclei count (viability) relative to DMSO” near 99, cut for the lowest 2% near 16. Only a selection was taken, and the lowest values are over-represented in it overall.", "data": [{"tested_on": "U2OS", "test": "nuclei count (viability) relative to DMSO (% of DMSO); higher = more viable cells", "details": "10 µM; 24 h", "method": "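Primary image-based screen in U2OS cells: compounds at 10 uM for 24 h, then a 1 h o-propargyl-puromycin (OPP) pulse, click labelling, and high-throughput microscopy. Mean cytoplasmic OPP intensity and nuclei count were normalised to DMSO wells within each plate (DMSO = 100) and averaged over triplicate plates.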", "values": [{"molecule": "CCN(C(=O)CO)[C@H]1CN(/C(=N\\C#N)Nc2cccc(OC(F)F)c2)N=C1c1ccc(Cl)c(Cl)c1", "nuclei count": 111}, {"molecule": "CN1CCN(c2nc(C3=C(c4c[nH]c5ccccc45)C(=O)NC3=O)c3ccccc3n2)CC1", "note": "[Sotrastaurin (AEB071)]", "nuclei count": "95.2 ± 3.4"}, {"molecule": "O=C(/C=C/c1ccc(O)cc1)CC(=O)/C=C/c1ccc(O)cc1", "note": "[bis-demethoxycurcumin]", "nuclei count": 93.2}, {"molecule": "C=CC(=O)Nc1cccc(Nc2nc(Nc3ccc(N4CCN(C(C)=O)CC4)cc3OC)ncc2C(F)(F)F)c1", "nuclei count": 57.6}, {"molecule": "C=CC(=O)Nc1cccc(Nc2nc(Nc3ccc(NC4CN(CCF)C4)cc3OC)ncc2C(F)(F)F)c1", "nuclei count": 20.7}, {"molecule": "CC(=O)NCC(=O)N1[C@@H]2CC[C@H]1c1ccc(Nc3ncc(C(F)(F)F)c(NC4CCC4)n3)cc12", "nuclei count": 16.4}, {"molecule": "COc1ccc(Br)cc1S(=O)(=O)NC(=O)/C=C/c1ccccc1Cc1ccc2ccccc2c1", "nuclei count": 104}, {"molecule": "O=C1c2ccccc2-c2nc3nonc3nc21", "nuclei count": 44}, {"molecule": "CCCCCCCc1ccc(CCc2cccc(O)c2C(=O)O)cc1", "nuclei count": 7.35}, {"molecule": "CCCCCCCCc1ccc(CCC(N)(CO)CO)cc1", "note": "[Fingolimod (FTY720)]", "nuclei count": "18.9 ± 0.71"}, {"molecule": "CCCCCCCCc1ccc(-c2ccc(C(=O)O)cc2)cc1", "nuclei count": 108}, {"molecule": "CC(C)=CCC/C(C)=C/CC/C(C)=C/CSCC(=O)O", "note": "[Farnesylthioacetic acid]", "nuclei count": 97.9}, {"molecule": "C1COC(NC(C2CC2)C2CC2)=N1", "note": "[Rilmenidine]", "nuclei count": 93.6}, {"molecule": "C1COC(NC(C2CC2)C2CC2)=N1", "note": "[Rilmenidine hemifumarate]", "nuclei count": 103}, {"molecule": "CC(C)(C)c1ccc(S(=O)(=O)/C=C/C#N)cc1", "nuclei count": 43.7}, {"molecule": "COc1cc([C@@H]2c3cc4c(cc3[C@@H](O[C@@H]3O[C@@H]5CO[C@@H](C)O[C@H]5[C@H](O)[C@H]3O)[C@H]3COC(=O)[C@H]23)OCO4)cc(OC)c1O", "note": "[Etoposide (VP-16)]", "nuclei count": 50.9}, {"molecule": "COc1cc([C@@H]2c3cc4c(cc3[C@@H](O[C@@H]3O[C@@H]5CO[C@@H](C)O[C@H]5[C@H](O)[C@H]3O)[C@H]3COC(=O)[C@H]23)OCO4)cc(OC)c1O", "note": "[Etoposide]", "nuclei count": "44.3 ± 2"}, {"molecule": "COc1cc([C@@H]2c3cc4c(cc3[C@@H](O[C@@H]3O[C@@H]5CO[C@@H](c6cccs6)O[C@H]5[C@H](O)[C@H]3O)[C@H]3COC(=O)[C@H]23)OCO4)cc(OC)c1O", "note": "[Teniposide (Vumon)]", "nuclei count": 15.5}, {"molecule": "CC[C@H](CO)Nc1nc(Nc2cccc(-c3ccccn3)c2)c2ncn(C(C)C)c2n1", "note": "[(R)-DRF053 dihydrochloride]", "nuclei count": 76.2}, {"molecule": "CC(Oc1ccc(O)cc1)(P(=O)(O)O)P(=O)(O)O", "nuclei count": "105 ± 0.12"}, {"molecule": "CO[C@@H]1[C@H](O)[C@@H](CO)O[C@H]1n1cnc2c(NC3CCCCC3)ncnc21", "nuclei count": 102}, {"molecule": "COCC[n+]1c2c(n(Cc3cnccn3)c1C)C(=O)c1ccccc1C2=O", "nuclei count": 14.1}, {"molecule": "CC(=O)NNC(=O)N1Cc2ccccc2Oc2ccc(Cl)cc21", "nuclei count": 94.3}, {"molecule": "OCc1ccc(O[C@@H]2O[C@H](CO)[C@@H](O)[C@H](O)[C@H]2O)cc1", "note": "[Gastrodin (Gastrodine)]", "nuclei count": 94.5}, {"molecule": "CCN(CC)CCOc1ccc(Cc2ccccc2)cc1", "note": "[DPPE fumarate]", "nuclei count": 101}, {"molecule": "CCN(CC)CCOc1ccc(Nc2ncc3cc(-c4c(Cl)cccc4Cl)c(=O)n(C)c3n2)cc1", "nuclei count": 7.54}, {"molecule": "CSc1cccc(Nc2ncc3cc(-c4c(Cl)cccc4Cl)c(=O)n(C)c3n2)c1", "nuclei count": 72.2}, {"molecule": "Cc1ccc(CC2(O)CCN(CCOc3ccc(O)cc3)CC2)cc1", "nuclei count": 87.3}, {"molecule": "COc1ccc(CCC(=O)c2c(O)cc(O[C@@H]3O[C@H](CO)[C@@H](O)[C@H](O)[C@H]3O[C@@H]3O[C@@H](C)[C@H](O)[C@@H](O)[C@H]3O)cc2O)cc1O", "note": "[Neohesperidin dihydrochalcone (Nhdc)]", "nuclei count": 98.7}, {"molecule": "COC(=O)[C@]12CCC(C)(C)C[C@H]1[C@H]1C(=O)C=C3[C@@]4(C)C=C(C#N)C(=O)C(C)(C)[C@@H]4CC[C@@]3(C)[C@]1(C)CC2", "note": "[Bardoxolone Methyl]", "nuclei count": 4.35}, {"molecule": "C[C@]12CC[C@@H](O)C[C@@H]1CC[C@@H]1[C@@H]2CC[C@]2(C)C=CC[C@@H]12", "note": "[3a, 5a-Androstenol]", "nuclei count": 90.5}, {"molecule": "Cc1ccc(NC(=O)c2ccc(CN3CCN(C)CC3)cc2)cc1Nc1nccc(-c2cccnc2)n1", "note": "[Imatinib mesylate]", "nuclei count": "93.1 ± 2.5"}, {"molecule": "Cc1ccc(NC(=O)c2ccc(CN3CCN(C)CC3)cc2)cc1Nc1nccc(-c2cccnc2)n1", "note": "[Imatinib (STI571)]", "nuclei count": 99.1}, {"molecule": "Cc1ccc(C(=O)Nc2ccc(CN3CCN(C)CC3)c(C(F)(F)F)c2)cc1C#Cc1cnc2[nH]ncc2c1", "note": "[GZD824 Dimesylate]", "nuclei count": 14.1}, {"molecule": "Cc1ccc(C(=O)Nc2ccc(CN3CCN(C)CC3)c(C(F)(F)F)c2)cc1C#Cc1cnc2cccnn12", "nuclei count": 16.3}, {"molecule": "Cc1ccc(NC(=O)c2ccc(CN3CCN(C)CC3)cc2)cc1Nc1nccc(-c2cccnc2)n1", "note": "[Imatinib]", "nuclei count": 101}, {"molecule": "Cc1ccc(NC(=O)c2ccc(CN3CCN(C)CC3)cc2)cc1Nc1nccc(-c2cccnc2)n1", "note": "[Imatinib Mesylate]", "nuclei count": 96.8}, {"molecule": "Cc1ccc(NC(=O)c2ccc(CN3CC[C@H](N(C)C)C3)c(C(F)(F)F)c2)cc1Nc1nccc(-c2cncnc2)n1", "note": "[Bafetinib (INNO-406)]", "nuclei count": 77.9}, {"molecule": "Cc1ccc(NC(=O)c2ccc(CN3CCN(C)CC3)cc2)cc1Nc1nc(-c2cccnc2)cs1", "note": "[Masitinib (AB1010)]", "nuclei count": 90.7}, {"molecule": "CCNC(=O)Nc1ccc(-c2nc3c(c(N4CCOC[C@@H]4C)n2)CCN(C2COC2)C3)cc1", "nuclei count": "75.4 ± 5.5"}, {"molecule": "O=C(O)[C@]1(Cc2cccc(Nc3nccs3)n2)CC[C@@H](Oc2cccc(Cl)c2F)CC1", "nuclei count": "77.7 ± 2.7"}, {"molecule": "CC(C1=C(CCN(C)C)Cc2ccccc21)c1ccccn1", "note": "(stereo in doubt) [(S)-(+)-Dimethindene maleate]", "nuclei count": 101}, {"molecule": "CCNC(=O)c1cc2c(-c3cc(OCCN4CCCC4)c(Cl)cc3Cl)nc(N)nc2s1", "nuclei count": 67}, {"molecule": "NC(=O)N1c2ccccc2CC(O)c2ccccc21", "note": "(stereo not given) [Licarbazepine]", "nuclei count": 104}, {"molecule": "CCNc1nc(Nc2cc(F)c(C(=O)N3CCOCC3)cc2OC)ncc1C(F)(F)F", "nuclei count": 96.2}, {"molecule": "COc1ccc(-n2[nH]c3c4c(ncc3c2=O)CCCCC4)cc1", "nuclei count": 99.9}, {"molecule": "O=C(O)c1cc(O)ccc1O", "note": "[Gentisic acid]", "nuclei count": 103}, {"molecule": "COc1ccc2[nH]c(-c3ccccc3)c(CCNC(C)=O)c2c1", "note": "[2-Phenylmelatonin]", "nuclei count": 84.5}, {"molecule": "N[C@@H](CSC(c1ccccc1)(c1ccccc1)c1ccccc1)C(=O)O", "note": "[S-Trityl-L-cysteine]", "nuclei count": 95}, {"molecule": "CNC(=O)c1nn(C)c2c1C(C)(C)Cc1cnc(Nc3ccc(N4CCN(C)CC4)cc3)nc1-2", "nuclei count": "54.8 and 36.4"}, {"molecule": "C=CC(=O)Nc1cccc(Nc2nc(Nc3ccc(OCCOC)cc3)ncc2F)c1", "nuclei count": 34.7}, {"molecule": "Cc1cnc(Nc2ccc(N3CCN(C)CC3)cc2)nc1Nc1cccc(S(=O)(=O)NC(C)(C)C)c1", "nuclei count": 5.44}, {"molecule": "CS(=O)(=O)c1cccc(CNc2nc(Nc3ccc4c(c3)CCC(=O)N4)ncc2C(F)(F)F)c1", "nuclei count": "45.9 ± 3.2"}, {"molecule": "C=CCn1c(=O)c2cnc(Nc3ccc(N4CCN(C)CC4)cc3)nc2n1-c1cccc(C(C)(C)O)n1", "nuclei count": 25.1}, {"molecule": "Cc1cnc(Nc2ccc(OCCN3CCCC3)cc2)nc1Nc1cccc(S(=O)(=O)NC(C)(C)C)c1", "nuclei count": "7.48 and 5.57"}, {"molecule": "Oc1cc2c(cc1O)[C@@H]1c3ccc(O)c(O)c3OC[C@]1(O)C2", "note": "[Hematoxylin (Hydroxybrazilin)]", "nuclei count": 86}, {"molecule": "Cc1nn(C)c2nc(NNC(=O)Nc3cc(Cl)nc(Cl)c3)cc(C(C)C)c12", "nuclei count": 106}, {"molecule": "COC(=O)C1=C(C)NC(C)=C([N+](=O)[O-])[C@H]1c1ccccc1C(F)(F)F", "nuclei count": 99.5}, {"molecule": "O=C(c1ccc(Cl)cc1Cl)n1nnc2ccccc21", "nuclei count": 83.2}, {"molecule": "COc1cc(OC)c(/C=C/S(=O)(=O)Cc2ccc(OC)c(NCC(=O)O)c2)c(OC)c1", "nuclei count": "16.3 ± 1.4"}]}]}
